SMILES strings stand for the structures. Records with an inconclusive call do not appear. Calls of active or inactive are those of the source. Calls follow the shape of the dose curve; as a rule, active = well fitted cell-killing curve with a large enough effect; inconclusive = small, poorly fitted or top-dose-only effect, or effect the other way; inactive = no such curve, though single readings can be large or run the other way.

This is an account of results in PubChem BioAssay (NCATS).
Potency is read from the fitted curve at half-maximal effect.

This experiment can be described thus: Quantitative High-Throughput drug screen in 47 multiple myeloma cell lines against the NCATS MIPE library collection: UTMC2_PLB cell viability assay (AID 1919868). Also: nearly all actives have a fitted effect of over 55% in size. The note with it: CellTiter-Glo ATP luminescence, 48 h; viability (% of DMSO control): at 45.8 µM (top of the series). From the text:
PI: Beverly A. Mock Ph.D.
Laboratory of Cancer Biology and Genetics,
Center for Cancer Research, National Cancer Institute,
National Institute of Health, Bethesda, Maryland
Drug resistance and disease progression are common in multiple myeloma (MM) patients, underscoring the need for new therapeutic combinations. […] We hypothesized that effective combinations would reduce MYC expression and enhance p16 activity. […] These preclinical data identify potentially useful drug combinations for evaluation in drug-resistant MM and reveal potential mechanisms of combined drug sensitivity.
Described herein is the primary MIPE qHTS used to cherrypick compounds. Validated compounds were then further tested for potential synergistic activiy.
[1] Peat TJ, Gaikwad SM, Dubois W, Gyabaah-Kessie N, Zhang S, Gorjifard S, Phyo Z, Andres M, Hughitt VK, Simpson RM, Miller MA, Girvin AT, Taylor A, Williams D, D'Antonio N, Zhang Y, Rajagopalan A, Flietner E, Wilson K, Zhang X, Shinn P, Klumpp-Thomas C, McKnight C, Itkin Z, Chen L, Kazandijian D, Zhang J, Michalowski AM, Simmons JK, Keats J, Thomas CJ, Mock BA. Drug combinations identified by high-throughput screening promote cell cycle transition and upregulate Smad pathways in myeloma. Cancer Lett. 2023 Aug 1;568:216284. doi: 10.1016/j.canlet.2023.216284. Epub 2023 Jun 24. PMID: 37356470; PMCID: PMC10408729.
SEQUENCE No. (e.g., 1, 2, 3, etc.); […] (e.g., Cells, Incubation, Reagent, etc.); VALUE and DESCRIPTION.
1; Cells; 5 uL; white, solid bottom 1536-well Greiner assay plate.
2; Compounds; 23 nL; Kalypsis pin tool (Wako USA) equipped with a 1536-well pin head to transfer to the assay plates.
3; Incubation; 48 hours; 37C incubation.
4; Reagent;5uL; CellTiter Glo (Promega).
5; Detector; 425V; Luminescence; Viewlux PerkinElmer.
NOTES (numbers refer to Sequence numbers above)
1. The cell-based screening methods employed in this study were like those previously published. Briefly, the corresponding myeloma cell lines were screened in 1,536-well plates with 500 cells, 5-uL per well for inhibition of cell viability (assessed by measuring ATP levels with CellTiterGlo).
2. NCATS MIPE 4.0 library of approved and investigational drugs were added using the Kalypsis pin tool. Wells treated with DMSO only for 100% viability and media only for 0% viability were used as controls.
3. The assay plates were covered and incubated for 48 hours in a 37C, 5% CO2 incubator with controlled humidity.
4. After 48 hours, CellTilter-GloTM luminescent substrate mix (Promega) reagent was added to the assay plate and plates we incubated for 5 min at room temperature.
5. Signal was measured as median relative luminescence units on a ViewLux (PerkinElmer) multiplate reader.
[1] Heske CM, Davis MI, Baumgart JT, Wilson K, Gormally MV, Chen L, Zhang X, Ceribelli M, Duveau DY, Guha R, Ferrer M, Arnaldez FI, Ji J, Tran HL, Zhang Y, Mendoza A, Helman LJ, Thomas CJ. Matrix Screen Identifies Synergistic Combination of PARP Inhibitors and Nicotinamide Phosphoribosyltransferase (NAMPT) Inhibitors in Ewing Sarcoma. Clin Cancer Res. 2017 Dec 1;23(23):7301-7311. doi: 10.1158/1078-0432.CCR-17-1121. Epub 2017 Sep 12. PMID: 28899971; PMCID: PMC6636827.
A general note: In ATP-based viability assays light output follows the ATP content of the culture.
`CC(C)(O)C=CC(=O)[C@](C)(O)[C@H]1[C@H](O)C[C@]2(C)[C@@H]3CC=C4[C@@H](C=C(O)C(=O)C4(C)C)[C@]3(C)C(=O)C[C@@]12C`: the Potency is 41.8 nM (active).

For `O=[N+]([O-])c1ncc[nH]1`, the Potency entry is “inactive”.

Turning to `CC(C)N(CCNC(=O)CN1CCCC1=O)C(C)C`, the Potency result was “inactive”.

On to `NC1CC1c1ccccc1` (stereo not given), for which the Potency entry is “inactive”.

Take `COc1cc([C@@H]2c3cc4c(cc3[C@@H](O)C3COC(=O)C32)OCO4)cc(OC)c1O` (stereo not given in full): the Potency was 46.9 nM (active).

For `C[C@]12CC[C@H](O)CC1=CC[C@H]1[C@H]3CCC(=O)[C@@]3(C)CC[C@@H]12`, the Potency entry is “inactive”.

On to `CC=C(C)C(=O)N[C@@H](c1ccccc1)[C@@H](O)C(=O)O[C@H]1C[C@@]2(O)[C@@H](OC(=O)c3ccccc3)[C@@H]3[C@]4(OC(C)=O)CO[C@@H]4C[C@H](O)[C@@]3(C)C(=O)[C@H](OC(C)=O)C(=C1C)C2(C)C`, for which the Potency result was “inactive”.

`C[C@@H]1CC[C@@]2(OC1)O[C@H]1C[C@H]3[C@@H]4CC=C5C[C@@H](O[C@@H]6O[C@H](CO)[C@@H](O[C@@H]7O[C@@H](C)[C@H](O)[C@@H](O)[C@@H]7O)[C@H](O)[C@@H]6O[C@@H]6O[C@@H](C)[C@H](O)[C@@H](O)[C@@H]6O)CC[C@]5(C)[C@@H]4CC[C@]3(C)[C@@H]1[C@H]2C`: the Potency is 2640 nM (active).

Take `C[C@H]1CCCC=CC2C[C@H](O)C[C@@H]2[C@H](O)C=CC(=O)O1` (stereo not given in full): the Potency entry was “inactive”.

On to `CCOC(=O)c1c(C(C#N)=CN)c2ccc(Cl)c(Cl)c2n1C`, for which the Potency entry is “inactive”.

Take `O=C1CCC[C@@H]2[C@H]3CCCN4CCC[C@@H](CN12)[C@@H]34`: the Potency entry is “inactive”.

`O=c1[nH]c2ccccc2n1C1CCN(Cc2ccc(-c3[nH]c4cc5ncnc5cc4nc3-c3ccccc3)cc2)CC1`: the Potency was 13200 nM (active).

For `COC1=C[C@@H]2[C@@H]3Cc4ccc(OC)c(O)c4[C@]2(CCN3C)CC1=O`, the Potency is 4690 nM (active).

Turning to `COC[C@H]1OC(=O)c2coc3c2[C@@]1(C)C1=C(C3=O)[C@@H]2CC[C@H](O)[C@@]2(C)C[C@@H]1OC(C)=O`, the Potency was 296 nM (active).

As to `CC[C@H]1C=CC=CC[C@@H](C)[C@H](O)[C@@](C)(O)C(=O)[C@@H](C)[C@H](O)[C@@H](C)C(=O)[C@@H](C)[C@H](O)[C@@H](C)C=CC(=O)O[C@@H]2[C@@H](C)[C@H](CC1)O[C@]1(CC[C@H](C)[C@H](C[C@@H](C)O)O1)[C@H]2C`, the Potency was 1 nM (active).

As for `CC(C)[C@]12O[C@@H]1[C@@H]1O[C@]13[C@]1(O[C@H]1C[C@@H]1C4=C(CC[C@@]13C)C(=O)OC4)[C@H]2O`, the Potency result was “inactive”.

For `CN1CCN(c2ccc([N+](=O)[O-])c3no[n+]([O-])c23)CC1`, the Potency is 18700 nM (active).

With `CC1=C(O)C(=O)C=C2C1=CC=C1[C@@]2(C)CC[C@@]2(C)[C@@H]3C[C@](C)(C(=O)O)CC[C@]3(C)CC[C@]12C`, the Potency was 1480 nM (active).

In the case of `CCN1CCN(C(=O)Cc2ccc(Nc3ncc(F)c(Nc4ccc(C(=O)Nc5ccccc5Cl)cc4)n3)cc2)CC1`, the Potency was 1320 nM (active).

With `CCOP(=O)(OCC)C(C)NC(=O)N(CCCl)N=O` (stereo not given), the Potency result was “inactive”.

On to `C1=C2CCCN[C@H]2[C@@H]2C[C@H]1[C@@H]1CCCCN1C2`, for which the Potency result is “inactive”.

`Cc1ccccc1-n1c(Cn2ncc3c(N)ncnc32)nc2cccc(C)c2c1=O`: the Potency was 74.3 nM (active).

As for `O=C(Nc1ccncc1)C(=O)c1cn(Cc2ccc(Cl)cc2)c2ccccc12`, the Potency is 13.2 nM (active).

As to `Cc1c(C(=O)Nc2cccc(C(F)(F)F)c2)cc(-c2ccccc2)n1CCCN1CCOCC1`, the Potency is 5900 nM (active).

Consider `CN[C@@H]1Cc2cccc3[nH]c(=O)n(c23)C1`, for which the Potency entry was “inactive”.

In the case of `COc1cc2cc(c1Cl)N(C)C(=O)C[C@H](OC(=O)C(C)C)[C@]1(C)O[C@H]1[C@H](C)[C@@H]1C[C@@](O)(NC(=O)O1)[C@H](OC)C=CC=C(C)C2`, the Potency entry was “inactive”.

In the case of `COC1=CC(C)=C[C@@H](C)[C@@H](O)[C@@H](C)CC(C)=CC=C[C@H](OC)[C@H]([C@@H](C)[C@@H](O)[C@H](C)[C@@]2(O)C[C@@H](O)[C@H](C)[C@@H](C(C)C)O2)OC1=O`, the Potency is 1 nM (active).

For the molecule `CC=C(C)C(=O)O[C@H]1C(C)=C2[C@@H]3OC(=O)[C@@](C)(O)[C@@]3(O)[C@@H](OC(=O)CCC)C[C@](C)(OC(C)=O)[C@@H]2[C@@H]1OC(=O)CCCCCCC`, the Potency was 743 nM (active).

As to `C[C@]12CC[C@H]3[C@@H](CCC4=CC(=O)CC[C@@]43C)[C@H]1CC[C@H]2O`, the Potency result is “inactive”.

Turning to `C[C@@]12OC(=O)[C@]1([C@@H](O)[C@@H]1C=CCCC1)NC(=O)[C@H]2CCCl`, the Potency was 23.5 nM (active).

Take `COc1ccc(N(C(=O)Oc2c(C)cccc2C)c2ccnc(Nc3ccc(N4CCN(C)CC4)cc3)n2)c(OC)c1`: the viability (% of DMSO control) is 84% (active).

On to `CO[C@H]1CCC(O[C@H]2C[C@H]([C@]3(C)CC[C@]4(C[C@H](O)[C@@H](C)[C@@H]([C@@H](C)C=C(C)C(=O)[C@H](C)C[C@H](C)C(=O)O)O4)O3)O[C@]3(O[C@@H]([C@H]4O[C@@](O)(CO)[C@H](C)C[C@H]4C)C[C@H]3C)[C@H]2C)O[C@H]1C` (stereo not given in full), for which the Potency was 469 nM (active).

On to `COCC1(CO)C(=O)C2CCN1CC2` (stereo not given), for which the Potency was 11800 nM (active).

As to `CCCCCC[C@H]1C(=O)O[C@H](C)[C@H](NC(=O)c2cccc(NC=O)c2O)C(=O)O[C@@H](C)[C@@H]1OC(=O)CC(C)C`, the Potency is 52.6 nM (active).

As for `CC[C@@]1(O)C(=O)OCc2c1cc1n(c2=O)Cc2cc3ccccc3nc2-1`, the Potency is 16.6 nM (active).

Consider `CN(C)NC(=O)CCC(=O)O`, for which the Potency was 37.2 nM (active).

Consider `CC(=O)OCC1=C(C(=O)O)N2C(=O)[C@@H](N)[C@@H]2SC1`, for which the Potency entry is “inactive”.

In the case of `CC(C)N[C@@H]1CCn2c(=O)[nH]c3cccc(c32)[C@@H]1O`, the Potency was 10500 nM (active).

As to `Cc1ccccc1-n1c(Cn2cnc3c(N)ncnc32)nc2cccc(C)c2c1=O`, the Potency was 66.2 nM (active).

For the molecule `COc1ccc2c(c[n+](C)c3c4cc5c(cc4ccc23)OCO5)c1OC`, the Potency was 5260 nM (active).
